High-throughput results (PubChem)
AmpC inh no detg – AmpC beta-lactamase inhibition without detergent | P00811 | hit rate 0.52% among 330,000 | Potency, µM (series often up to 57.1 µM), actives largely listed as inhibitors | AID 485341 | AmpC nitrocefin hydrolysis, absorbance 480 nm, 0.0001% Triton; further: nearly all actives have a fitted effect of over 20% in size
Target sequence (P00811 whole entry, looked up): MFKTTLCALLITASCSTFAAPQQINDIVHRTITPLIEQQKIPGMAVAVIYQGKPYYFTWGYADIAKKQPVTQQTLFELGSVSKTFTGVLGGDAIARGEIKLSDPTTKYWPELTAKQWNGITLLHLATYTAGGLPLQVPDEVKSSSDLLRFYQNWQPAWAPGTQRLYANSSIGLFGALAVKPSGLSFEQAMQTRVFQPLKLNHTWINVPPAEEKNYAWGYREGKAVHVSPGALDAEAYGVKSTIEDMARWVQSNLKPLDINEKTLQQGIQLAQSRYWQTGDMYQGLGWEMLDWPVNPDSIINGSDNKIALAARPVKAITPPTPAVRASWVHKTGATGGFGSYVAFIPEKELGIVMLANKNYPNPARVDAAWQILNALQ
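20 mM phosphate pH 7.0 + 0.01% (detergent screen) or 0.0001% Triton X-100; 5.3 nM AmpC reagent; cpd preinc 15 min RT; nitrocefin (800 uM stock) to start; A480 q20 s × 4 min; Activity was normalised to no-enzyme and no-compound control wells.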
SARS PLpro yeast – blocks SARS-CoV papain-like protease in a yeast assay | S. cerevisiae expressing SARS-CoV PLpro, growth rescue | Potency, µM (highest dose often 32.9 µM), most hits filed as activators | hit rate 0.19% among 330,000; calls by dose curve; further: nearly all actives have a fitted effect of over 55% in size
Pf growth 96h – P. falciparum growth inhibition at 96 hours; P. falciparum luciferase reporter growth, 96 h; Potency, µM (top dose mostly 28.7 µM), hits mostly inhibitors; hit rate 6.9% among 320,000; AID 504834
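Cell-based qHTS: luciferase-tagged P. falciparum in erythrocytes (2% hematocrit, 0.05% parasitemia final) incubated with compounds for 96 hours, 37 C, 5% CO2; luciferase detection reagent then added and luminescence measured.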
Sm TGR inh – S. mansoni TGR enzyme inhibition | purified TGR, DTNB reduction, TNB absorbance 405 nm | Q962Y6 | hit rate 3% among 360,000 | AID 485364 | Potency, µM (highest dose often 114 µM), hits mostly inhibitors; further: nearly all actives have a fitted effect of over 60% in size
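Kinetic colorimetric format: TGR-catalysed, NADPH-driven DTNB reduction monitored via TNB absorbance. Enzyme dispensed at 20 nM; compound exposure 15 min at room temperature before reaction start.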
Pf growth 48h – P. falciparum growth inhibition at 48 hours (one generation) | P. falciparum luciferase growth in erythrocytes, 48 h | Potency, µM (doses to about 28.7 µM), usual class: inhibitors | hit rate 5.9% among 310,000 | AID 504832
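Growth was read as firefly luciferase luminescence after a 48 h, 37 C, 5% CO2 exposure of compounds to reporter-bearing P. falciparum cultures (0.1% parasitemia, 2% hematocrit final) in Albumax-supplemented RPMI 1640.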
AmpC detergent – AmpC beta-lactamase inhibition with detergent present; hit rate 0.041% among 370,000; AmpC hydrolysis of nitrocefin, absorbance 480 nm, 0.01% Triton; AID 485294; Potency, µM (highest dose often 114 µM), hits mostly inhibitors; further: nearly all actives have a fitted effect of over 25% in size
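AmpC (5.3 nM in the dispensed reagent) in 20 mM phosphate pH 7.0 with 0.01% (detergent screen) or 0.0001% Triton X-100 was preincubated with compounds for 15 min at room temperature. Nitrocefin was then added from an 800 uM solution, and hydrolysis was followed at 480 nm.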
Numbers stand for hits; – = inactive; ? = inconclusive; · = no result given; [ ] = remark or other dose. Compounds with a hit are over-represented: about 12% of the library has one in this group of screens. Unless noted, the call rests on the fitted dose curve; in most records, active means well fitted curve in the direction sought with a large enough effect; inconclusive means small, poorly fitted or top-dose-only effect, or another doubt; inactive means no such curve, though single readings can be large; an effect the other way counts as inactive or inconclusive.

SMILES	AmpC inh no detg	SARS PLpro yeast	Pf growth 96h	Sm TGR inh	Pf growth 48h	AmpC detergent
CC(C)=NOc1cc(NC(=O)CCl)cc([N+](=O)[O-])c1	–	–	?	11.2µM	?	–
CCC(C)NC(=O)CSc1ccc(S(=O)(=O)N(C)C2CCCCC2)cn1 (configuration not stated)	–	–	·	·	·	·
CC(C)c1ccc2occ(CC(=O)Nc3ccccc3Cl)c2c1	·	·	·	–	·	–
COc1ccc(N(CC(=O)NCc2ccco2)S(C)(=O)=O)cc1Cl	–	–	–	79.4µM	–	–
Cc1ccc(S(=O)(=O)N2CCC(C(=O)C3C(=O)CC(C)(C)CC3=O)CC2)cc1	–	–	–	–	–	–
Cn1cc(CN2CCN(Cc3ccccc3)CC2)c(-c2cccc(Cl)c2)n1	–	–	?	31.6µM	?	–
CC(C)CNC(=O)CN(c1ccccc1)S(=O)(=O)c1ccccc1[N+](=O)[O-]	–	–	5.9µM	–	?	–
O=C(Nc1ccc2oc(=O)ccc2c1)c1ccc(-c2ccc(Cl)cc2)o1	–	–	?	–	–	–
COc1ccc(NC(=O)c2cc(-c3ccccc3F)no2)cc1	·	·	·	–	·	–
COc1ccc(C(=O)Nc2ccc3c(c2)CCCN3C(=O)c2cccs2)c(OC)c1	–	–	15µM	–	?	–
CCNc1nc(OCCNC(C)=O)nc(N(C)C)n1	–	–	1.5µM	–	–	–
CC(C)Nc1nc(-c2cccnc2)nc(-c2ccccc2)c1C#N	–	–	?	–	8.3µM	–
CCCCn1c(N)c(N(Cc2ccccc2OC)C(=O)c2ccc([N+](=O)[O-])s2)c(=O)[nH]c1=O	–	?	9.3µM	–	10µM	–
Cc1ccc(-n2nc(C)cc2NC(=O)c2ccc(C)s2)cc1	–	–	?	–	·	–
Cc1ccc(Nc2cc(C)nc(NCc3ccccc3)n2)cc1	–	–	–	–	0.66µM	–
S=C(NC1CCCCC1)N1CCOCCOCCN(C(=S)NC2CCCCC2)CCOCCOCC1	–	–	10µM	–	?	–
CCO[C@H]1OC(C(=O)N2CCN(Cc3ccc4c(c3)OCO4)CC2)=C[C@@H](c2ccc(Br)cc2)[C@@H]1CCCO	–	–	5.2µM	–	10µM	–
CCCc1nnc(N2C(=O)c3oc4ccc(F)cc4c(=O)c3C2c2ccc(C(=O)OC)cc2)s1 (configuration not stated)	·	·	·	–	·	–
Cc1ccc(N2C(=O)C3C4C=CC(CNC(=S)Nc5ccc(F)cc5)(O4)C3C2=O)cc1 (configuration not stated)	–	–	–	3.2µM	?	–
O=C(CSc1nc2c([nH]c3ccccc32)c(=O)n1-c1ccc(Cl)cc1)N1CCOCC1	·	·	·	–	·	–
O=C(O)c1ccccc1C(=O)c1ccc(-c2ccccc2)cc1	–	–	?	–	–	–
CSCc1c(C(=O)N2CCCc3ccccc32)oc2ccccc12	–	–	–	–	11.7µM	–
C[n+]1nc(Nc2cccc(F)c2)sc1-c1ccc(C(=O)O)cc1	–	–	–	–	–	–
O=C(Nc1ncc(Cc2ccccc2Cl)s1)c1ccc(-c2cccc([N+](=O)[O-])c2)o1	–	–	–	–	?	–
O=C(c1cc(-c2ccco2)on1)N1CCN(c2ccccc2)CC1	3.16µM	–	?	–	–	–
SMILES	AmpC inh no detg	SARS PLpro yeast	Pf growth 96h	Sm TGR inh	Pf growth 48h	AmpC detergent
COC(=O)c1cccc(C23CC4(C2)[C@H](CN(CC2CCCCC2)[C@@H]4c2ccccc2)C3c2ccccc2)c1 (some centres not stated)	–	–	4.1µM	?	10µM	–
COC(=O)C(Cc1ccc(O)cc1)NC(=O)c1ccc2c(c1)OCCO2 (configuration not stated)	–	–	–	–	–	?
O=C(CCc1ccccc1)OCC(=O)c1ccc([N+](=O)[O-])cc1	–	–	12µM	–	–	–
CCc1ccc(Nc2n[n+](-c3ccccc3)c(-c3ccc(C(=O)O)cc3)s2)cc1	–	–	?	–	–	–
O=C(COC(=O)/C=C/c1ccco1)NCc1ccccc1Cl	–[11.4 µM]	–	–	18µM	–	–
CC(=O)Nc1cccc(O)c1	–	–	–	–	–	–
Cc1cc(Nc2ccc(F)c(Cl)c2)n2ncnc2n1	–	–	?	–	?	?
CCC(Sc1nc(-c2ccccc2)[nH]c1S(=O)(=O)c1ccc(C)cc1)C(=O)O (configuration not stated)	·	·	·	?	·	–
CC1CCN(Cc2nc(Cl)c3c4c(sc3n2)CCC4)CC1	–	–	–	15.8µM	–	–
Cc1ccc(-n2c(-c3cccnc3)n[nH]c2=S)c(C)c1	–	–	–	–	·	–
CCc1ccc(CN(Cc2ccco2)c2cnc(S(C)(=O)=O)nc2C(=O)Nc2cccc(C)c2)cc1	·	·	·	–	·	–
CCOc1ccc(/C=C2/SC(=O)NC2=S)cc1	–	–	?	44.7µM	–	–
CCOc1ccc(NC(=O)NNC(=O)c2cc3ccccc3cc2O)cc1	–	?	–	–	–	–
CCC(=O)Nc1nc2c(s1)COc1ccccc1-2	2.8µM	–	–	–	–	–
COc1ccc(OCC(=O)N2CCN(c3nnc(-c4ccc(C)cc4)c4ccccc34)CC2)cc1	–	–	?	–	?	–
COc1cccc(NC(=O)CN(C)C(=O)c2cc(S(=O)(=O)N3CCCCCC3)ccc2OC)c1	–	–	?	–	?	–
Cc1ccc(OC(=O)c2cc(-c3ccc4c(c3)OCCO4)on2)c(C)c1	·	·	·	–	·	?
CC(Oc1cccc(Cl)c1)C(=O)Nc1ccccc1N1CCCC1 (configuration not stated)	–	–	?	–	?	–
Cc1ccc2[nH]c(CSc3nnc(C)s3)cc(=O)c2c1	·	·	·	–	·	–
Cc1ccc(C2=CC(C)(c3ccc(C)cc3)Nc3nc(C(F)(F)F)nn32)cc1 (configuration not stated)	–	–	?	–	?	–
COC(=O)C1=C(c2ccccc2OCc2ccccc2)C[C@@H]2CC[C@H]1N2C(=O)NCc1ccc([N+](=O)[O-])cc1	–	–	?	–	11.7µM	–
